SMILES strings stand for the structures. ± gives the standard deviation of the averaged measurements.

This test relates to Caenorhabditis elegans N2 infected with Nematocida parisii ERTm1. Kind of test: progeny production relative to DMSO uninfected control; higher = more progeny despite microsporidia infection (inhibition of infection with low host toxicity). The settings on record: infection time 6 days; 100 µM. In outline: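 In 96-well plates holding K-medium, E. coli OP50 and 15,000 N. parisii spores/μL, 100 wild-type C. elegans L1 larvae per well were exposed to compound at 100 μM or 40 μM in 1% DMSO for 6 days with shaking at 21°C. Worms were then stained with Rose Bengal, scanned and counted with WorMachine, with three runs per compound and dose. Each value is progeny production as a percentage of the spore-free vehicle condition, averaged over replicates.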
The compound `CC(C)Cn1c(=O)n(C)c(=O)c2c(-c3cncn3C)n(Cc3cccc4ccccc34)nc21` had a progeny production of 6.12 ± 1.8%.
`c1ccc(Cn2c(-c3ccccn3)nc3ccccc32)cc1` returned a progeny production of 4.55 ± 2.1%.
The value for `O=c1[nH]c(=O)n(Cc2cccc(Oc3ccccc3)c2)cc1Nc1ccccc1` was 9.39 ± 4.3%; that for `CCCCCCC1c2ccc(O)cc2Oc2cc(O)ccc21` was 29.9 ± 30%; that for `O=C1NC(=S)N/C1=C\c1cc(Br)cc(Br)c1O` was 10.2 ± 8.1%.
As to `Cc1cccc(C)c1C(=O)Nc1nc(-c2ccccn2)cc2ccccc12`, the progeny production was determined as 6.64 ± 4.7%.
`Cc1ccc(S(=O)(=O)Nc2cccc3cccnc23)cc1`: the progeny production worked out at 7.42 ± 4.3%.
The value for `COc1ccc(OCc2ccc(COc3c(Cl)cccc3Cl)cc2)c(Cl)c1` was 12.3 ± 5.3%; that for `CCOc1noc2cc(OCCC3CCN(c4ccc(C)nn4)CC3)ccc12` was 17.1 ± 11%.
The figure for `O=C(Cc1ccccc1F)Nc1nc2ccccc2[nH]1` is 8.29 ± 4.9%; for `COC(=O)Nc1nc2c(C)cccc2[nH]1` it is 78.2 ± 11%; for `O=C(NCc1ccccc1Cl)c1cnc2ccccc2n1` it is 12.1 ± 12%.
Consider `C[C@@H]1O[C@@H]1P(=O)(O)O`, for which the progeny production amounted to 15.3 ± 13%.
The value for `O=C(O)COc1cccc2c1CC[C@](O)(COC(=O)N(c1ccccc1)c1ccccc1)C2` was 15.6 ± 8.1%.
Take `Cc1cccc(CC(=O)N[C@H]2CCOC2=O)c1`: the progeny production stood at 6.81 ± 3.6%.
For the compound `CCOC(=O)N1CCN(c2ccc(Cl)cc2)CC1`, the progeny production turned out to be 12.1 ± 18%.
The figure for `CC(C)Oc1ccc(-n2cnc3cc(/C=C\c4ccc(C(C)(C)O)cc4)ccc32)cc1` is 10.6 ± 2%.
The value for `NC(=O)c1nccn([C@@H]2O[C@H](CO)[C@@H](O)[C@H]2O)c1=O` was 10.3 ± 7.2%; that for `O=C(Cn1cnc2ccccc2c1=O)Nc1ccccc1` was 8.2 ± 5.5%.
The value for `Cc1nc2ccc(Cl)cc2c(-c2ccccc2)c1CC(=O)O` was 13.8 ± 12%.
